Test results from PubChem BioAssay AID1159580 (chemical genetic matrix, 2015).
Values joined by “and” are separate entries in the source; they are usually repeats but may differ in a detail not shown here. Identical values can stand only once. About 2,000 (36%) of roughly 5,500 compounds were called active. Not shown: some 18% with an inconclusive outcome. Cut-off read from the data, not from the text of the source: active = normalized growth mostly below about 0.91 (no sharp cut-off); inconclusive = no clear call, values can overlap the other calls; inactive = mostly above about 0.92. Some of the results follow.

Experiment: chemical genetic growth profiling, strain panel (AID 1159580);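 note: tested at 20 µM; growth read once vehicle control cultures reached saturation at 30 °C; 1 = growth at the plate median or of vehicle wells; lower values mean less growth of the strain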
Conditions: S. cerevisiae deletion strains, growth OD

Measured: normalized growth

COc1c2ccoc2cc2oc(C)cc(=O)c12
inactive: locus YAL021C, strain ccr4, stronger effect = lower value 1 | locus YAL026C, strain drs2, stronger effect = lower value 0.999 | locus YAL030W, strain snc1, stronger effect = lower value 0.987 | locus YBL061C, strain skt5, stronger effect = lower value 1 | locus YBR009C, strain hhf1, stronger effect = lower value 0.993 | locus YBR021W, strain FUR4, stronger effect = lower value 0.997 | locus YBR023C, strain chs3, stronger effect = lower value 0.991 | locus YBR171W, strain sec66, stronger effect = lower value 0.987 | locus YBR229C, strain ROT2, stronger effect = lower value 0.948 | locus YBR231C, strain swc5, stronger effect = lower value 0.99 | locus YBR279W, strain paf1, stronger effect = lower value 0.995 | locus YCL011C, strain gbp2, stronger effect = lower value 0.985 | locus YCL016C, strain dcc1, stronger effect = lower value 0.979 | locus YCL029C, strain bik1, stronger effect = lower value 0.98 | locus YCL069W, strain vba3, stronger effect = lower value 1.01 | locus YCR088W, strain abp1, stronger effect = lower value 0.99 | locus YDL005C, strain med2, stronger effect = lower value 1 | locus YDL035C, strain GPR1, stronger effect = lower value 0.972 | locus YDL040C, strain nat1, stronger effect = lower value 1 | locus YDL074C, strain BRE1, stronger effect = lower value 0.981 | locus YDL101C, strain DUN1, stronger effect = lower value 0.96 | locus YDL134C, strain PPH21, stronger effect = lower value 0.964 | locus YDL185W, strain tfp1, stronger effect = lower value 0.971 | locus YDL192W, strain arf1, stronger effect = lower value 0.945 | locus YDR001C, strain nth1, stronger effect = lower value 0.997 | locus YDR069C, strain doa4, stronger effect = lower value 1 | locus YDR101C, strain arx1, stronger effect = lower value 1.02 | locus YDR137W, strain rgp1, stronger effect = lower value 1 | locus YDR159W, strain sac3, stronger effect = lower value 1.02 | locus YDR162C, strain NBP2, stronger effect = lower value 0.905 | locus YDR195W, strain ref2 1.03 | locus YDR297W, strain sur2, stronger effect = lower value 1 | locus YDR318W, strain mcm21, stronger effect = lower value 0.945 | locus YDR334W, strain swr1, stronger effect = lower value 1 | locus YDR335W, strain msn5, stronger effect = lower value 1 | locus YDR388W, stronger effect = lower value 0.996 | locus YDR392W, strain spt3, stronger effect = lower value 0.961 | locus YDR502C, strain sam2, stronger effect = lower value 0.966 | locus YEL003W, strain gim4, stronger effect = lower value 1 | locus YEL037C, strain rad23, stronger effect = lower value 1 | locus YEL061C, strain CIN8 (second series), stronger effect = lower value 0.997 | locus YEL061C, strain CIN8, stronger effect = lower value 0.975 | locus YER015W, strain faa2, stronger effect = lower value 0.997 | locus YER016W, strain bim1, stronger effect = lower value 0.996 | locus YER110C, stronger effect = lower value 0.972 | locus YER111C, strain swi4, stronger effect = lower value 0.985 | locus YER155C, strain BEM2 (second series), stronger effect = lower value 0.999 | locus YER155C, strain BEM2, stronger effect = lower value 1 | locus YER167W, strain BCK2, stronger effect = lower value 0.98 | locus YFR010W, strain ubp6, stronger effect = lower value 0.985 | locus YGL078C, strain dbp3, stronger effect = lower value 0.999 | locus YGL086W, strain mad1, stronger effect = lower value 1.05 | locus YGL167C, strain pmr1, stronger effect = lower value 0.997 | locus YGL173C, strain kem1, stronger effect = lower value 0.984 | locus YGL227W, strain vid30, stronger effect = lower value 0.986 | locus YGL240W, strain doc1, stronger effect = lower value 1.01 | locus YGL248W, strain PDE1, stronger effect = lower value 0.928 | locus YGL253W, strain hxk2, stronger effect = lower value 0.988 | locus YGR078C, strain PAC10, stronger effect = lower value 0.922 | locus YGR135W, strain pre9, stronger effect = lower value 0.914 | locus YGR252W, strain gcn5, stronger effect = lower value 0.912 | locus YHR013C, strain ard1, stronger effect = lower value 0.993 | locus YHR027C, strain rpn1, stronger effect = lower value 0.995 | locus YHR030C, strain SLT2, stronger effect = lower value 0.987 and 1.04 | locus YHR079C, strain IRE1 (second series), stronger effect = lower value 1 | locus YHR079C, strain IRE1, stronger effect = lower value 1.04 | locus YHR094C, strain hxt1, stronger effect = lower value 0.978 | locus YHR129C, strain ARP1, stronger effect = lower value 0.981 | locus YHR142W, strain chs7, stronger effect = lower value 0.971 | locus YHR200W, strain rpn10, stronger effect = lower value 0.953 | locus YIL066C, strain RNR3, stronger effect = lower value 0.971 | locus YIL073C, strain SPO22, stronger effect = lower value 0.936 | locus YIL125W, strain kgd1, stronger effect = lower value 1 | locus YIR030C, strain dcg1, stronger effect = lower value 0.995 | locus YJL092W, strain hpr5, stronger effect = lower value 0.993 | locus YJL095W, strain BCK1 (second series), stronger effect = lower value 0.999 | locus YJL095W, strain BCK1, stronger effect = lower value 0.884 and 1.03 | locus YJL115W, strain asf1, stronger effect = lower value 1.01 | locus YJL129C, strain trk1, stronger effect = lower value 1.01 | locus YJL134W, strain LCB3, stronger effect = lower value 0.985 | locus YJL154C, strain vps35, stronger effect = lower value 1.01 | locus YJL164C, strain tpk1, stronger effect = lower value 0.989 | locus YJL166W, strain qcr8, stronger effect = lower value 0.984 | locus YJL168C, strain set2, stronger effect = lower value 1 | locus YJL187C, strain SWE1 (second series), stronger effect = lower value 0.947 | locus YJR043C, strain POL32, stronger effect = lower value 0.97 | locus YJR066W, strain TOR1, stronger effect = lower value 0.993 | locus YJR075W, strain HOC1, stronger effect = lower value 0.955
